Read-out in test [1]: TIMP metallopeptidase inhibitor 2 (TIMP2), TIMP2 (gene 7077)
Briefly: BSK_KF3CT_TIMP2: BioMAP Diversity Plus: KF3CT Assay for TIMP metallopeptidase inhibitor 2 (TIMP2) Biomarker Activity (AID 2283071). The note with it: primary human keratinocytes with fibroblasts; actives raise or lower the signal. In short, it runs like this: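 Co-culture of human primary keratinocytes and foreskin fibroblasts, measured 24 h after chemical dosing. TIMP-2 quantified by ELISA and fitted in both directions relative to DMSO. Cytotoxicity checked in parallel cultures by SRB total-protein staining.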

Read-out in test [2]: Transforming growth factor beta 1 (TGFb1), TGFB1 (gene 7040)
Nature of the test: BSK_KF3CT_TGFb1: BioMAP Diversity Plus: KF3CT Assay for Transforming growth factor beta 1 (TGFb1) Biomarker Activity (AID 2283072). The note with it: primary human keratinocytes with fibroblasts; actives raise or lower the signal. A digest of the protocol: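 Human keratinocyte/foreskin fibroblast co-culture; TGF-b1 measured by ELISA 24 h after dosing, fitted bidirectionally versus DMSO. Cytotoxicity checked in parallel cultures by total protein (SRB staining, 560 nm).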

Read-out in test [3]: C-C motif chemokine 2 (Homo sapiens) (UniProt P13500)
Nature of the test: BSK_KF3CT_MCP1: BioMAP Diversity Plus: KF3CT Assay for Monocyte Chemoattractant Protein 1 (MCP1/CCL2) Biomarker Activity (AID 2283073). The note with it: primary human keratinocytes with fibroblasts; actives raise or lower the signal. In short, it runs like this:
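KF3CT skin co-culture (keratinocytes/foreskin fibroblasts), 24 h post-dose; MCP-1 by ELISA; gain/loss of signal fit bidirectionally vs DMSO baseline.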

Read-out in test [4]: Matrix Metallopeptidase 9 (MMP9), MMP9 (gene 4318)
Nature of the test: BSK_KF3CT_MMP9: BioMAP Diversity Plus: KF3CT Assay for Matrix Metallopeptidase 9 (MMP9) Biomarker Activity (AID 2283074).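 On AC50: MMP9 protein level quantified by ELISA in the co-culture.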 To be noted: primary human keratinocytes with fibroblasts; actives raise or lower the signal. In short, it runs like this: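 Human keratinocyte/foreskin fibroblast co-culture; compound added; 24 h; MMP-9 by ELISA; bidirectional fit vs DMSO baseline.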

Read-out in test [5]: urokinase plasminogen activator (uPA), PLAU (gene 5328)
Briefly: BSK_KF3CT_uPA: BioMAP Diversity Plus: KF3CT Assay for urokinase plasminogen activator (uPA) Biomarker Activity (AID 2283075). To be noted: primary human keratinocytes with fibroblasts; actives raise or lower the signal. A digest of the protocol:
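ELISA readout of uPA, analyzed for signal gain or loss relative to DMSO, from a human primary keratinocyte–foreskin fibroblast co-culture measured 24 h after chemical treatment.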

Read-out in test [6]: CD40, CD40 (gene 958)
Nature of the test: BSK_LPS_CD40: BioMAP Diversity Plus: LPS Assay for CD40 Biomarker Activity (AID 2283076). The note with it: primary human HUVEC with PBMC; actives raise or lower the signal. A digest of the protocol:
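ELISA readout of CD40 in HUVEC/PBMC co-culture (BSK_LPS system), 24 h post-dosing; bidirectional curve fit, DMSO baseline; parallel SRB total-protein staining for cytotoxicity.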

Read-out in test [7]: E-selectin (Homo sapiens) (UniProt P16581)
Nature of the test: BSK_LPS_Eselectin: BioMAP Diversity Plus: LPS Assay for Eselectin Biomarker Activity (AID 2283077). To be noted: primary human HUVEC with PBMC; actives raise or lower the signal. A digest of the protocol:
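ELISA readout of E-selectin, 24 h post-dose, HUVEC + PBMC co-culture (LPS system). Gain or loss of signal vs DMSO baseline, bidirectional fit.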

Read-out in test [8]: Interleukin-8 (IL8), CXCL8 (gene 3576)
Nature of the test: BSK_LPS_IL8: BioMAP Diversity Plus: LPS Assay for Interleukin-8 (IL8) Biomarker Activity (AID 2283078). The note with it: primary human HUVEC with PBMC; actives raise or lower the signal. A digest of the protocol:
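HUVEC + PBMC co-culture, LPS-activated; test chemicals dosed, IL-8 read by ELISA at 24 h. Bidirectional curve fit vs DMSO baseline (gain or loss of signal).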

Test [9] is described as follows: BSK_LPS_SRB: Viability Assessment in the BioMAP Diversity Plus: LPS Assay (AID 2283079).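 Further: total protein by sulforhodamine B absorbance as a cytotoxicity measure; measured one day after compound addition; fitted in both directions against DMSO so loss or gain of signal counts.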 The note with it: primary human HUVEC with PBMC. In short, it runs like this:
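HUVEC + PBMC co-culture, LPS-stimulated; compound 24 h. 10% TCA fix, 0.1% SRB stain, A560. Bidirectional fit vs DMSO.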

Read-out in test [10]: Interleukin-1 alpha (IL1a), IL1A (gene 3552)
Nature of the test: BSK_LPS_IL1a: BioMAP Diversity Plus: LPS Assay for Interleukin-1 alpha (IL1a) Biomarker Activity (AID 2283080). To be noted: primary human HUVEC with PBMC; actives raise or lower the signal. A digest of the protocol: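 HUVEC/PBMC co-culture, LPS system; 24 h after dosing; IL-1a by ELISA; gain or loss of signal fitted bidirectionally vs DMSO baseline.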

Read-out in test [11]: Tissue Factor, F3 (gene 2152)
Nature of the test: BSK_LPS_TissueFactor: BioMAP Diversity Plus: LPS Assay for Tissue Factor Biomarker Activity (AID 2283084). To be noted: primary human HUVEC with PBMC; actives raise or lower the signal. A digest of the protocol:
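HUVEC/PBMC co-culture, LPS-activated; CD142 ELISA read 24 h post-dose; bidirectional curve fit vs DMSO negative control.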

Read-out in test [12]: Tumor necrosis factor (Homo sapiens) (UniProt P01375)
Briefly: BSK_LPS_TNFa: BioMAP Diversity Plus: LPS Assay for Tumour Necrosis Factor alpha (TNFa) Biomarker Activity (AID 2283085). To be noted: primary human HUVEC with PBMC; actives raise or lower the signal. A digest of the protocol:
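Human umbilical vein endothelial cells co-cultured with PBMC and stimulated with LPS. TNFa was measured by ELISA 24 h after chemical dosing, fitted bidirectionally relative to DMSO.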

Read-out in test [13]: Vascular cell adhesion molecule 1 (VCAM1), VCAM1 (gene 7412)
Nature of the test: BSK_LPS_VCAM1: BioMAP Diversity Plus: LPS Assay for Vascular cell adhesion molecule 1 (VCAM1) Biomarker Activity (AID 2283086). The note with it: primary human HUVEC with PBMC; actives raise or lower the signal. In short, it runs like this:
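Human umbilical vein endothelial cells co-cultured with PBMC and stimulated with LPS; VCAM-1 measured by ELISA 24 h after dosing. Bidirectional curve fitting against DMSO baseline; cytotoxicity tracked in parallel by SRB total-protein staining.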

Read-out in test [14]: CD38, CD38 (gene 952)
Briefly: BSK_SAg_CD38: BioMAP Diversity Plus: SAg Assay for CD38 Biomarker Activity (AID 2283087). The note with it: primary human HUVEC with PBMC; actives raise or lower the signal. In short, it runs like this: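 Human HUVEC plus PBMC co-culture stimulated with superantigen; CD38 measured by ELISA 24 h after chemical dosing. Fluorescence read-out, bidirectional fit against DMSO; cytotoxicity tracked in parallel by SRB and Alamar Blue.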

Read-out in test [15]: CD40, CD40 (gene 958)
Nature of the test: BSK_SAg_CD40: BioMAP Diversity Plus: SAg Assay for CD40 Biomarker Activity (AID 2283088). The note with it: primary human HUVEC with PBMC; actives raise or lower the signal. In short, it runs like this: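 HUVEC/PBMC co-culture, 24 h post-dose; CD40 by ELISA, fluorescence intensity; bidirectional fit vs DMSO negative control.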

Read-out in test [16]: CD69, CD69 (gene 969)
Nature of the test: BSK_SAg_CD69: BioMAP Diversity Plus: SAg Assay for CD69 Biomarker Activity (AID 2283089).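 On AC50: cell surface CD69 protein quantified by ELISA with fluorescence detection.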 To be noted: primary human HUVEC with PBMC; actives raise or lower the signal. In short, it runs like this: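 Values derive from bidirectional fitting relative to DMSO vehicle. Cells: umbilical vein endothelium plus peripheral blood mononuclear cells, treated 24 h before fluorescent ELISA for CD69.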

Read-out in test [17]: Macrophage colony-stimulating factor (MCSF), CSF1 (gene 1435)
Nature of the test: BSK_LPS_MCSF: BioMAP Diversity Plus: LPS Assay for Macrophage colony-stimulating factor (MCSF) Biomarker Activity (AID 2283083). The note with it: primary human HUVEC with PBMC; actives raise or lower the signal. In short, it runs like this:
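HUVEC + PBMC co-culture (human primary), 24 h post-dose; M-CSF by ELISA; gain/loss of signal fitted bidirectionally vs DMSO baseline.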

Read-out in test [18]: Monocyte Chemoattractant Protein-1 (MCP1), CCL2 (gene 6347)
Briefly: BSK_SAg_MCP1: BioMAP Diversity Plus: SAg Assay for Monocyte Chemoattractant Protein-1 (MCP1) Biomarker Activity (AID 2283090). To be noted: primary human HUVEC with PBMC; actives raise or lower the signal. In short, it runs like this: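 MCP-1 levels in the endothelial–PBMC SAg co-culture were quantified by ELISA at 24 h post-dosing; both increases and decreases versus DMSO scored. Cytotoxicity monitored by SRB total protein in parallel cultures.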

Test [19] is described as follows: BSK_LPS_PGE2: BioMAP Diversity Plus: LPS Assay for Prostaglandin E2 (PGE2) Biomarker Activity (AID 2283082). To be noted: primary human HUVEC with PBMC; actives raise or lower the signal. In short, it runs like this: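 HUVEC plus human PBMC co-culture stimulated with LPS; secreted PGE2 quantified by ELISA 24 h after chemical dosing. Activity fitted bidirectionally against DMSO baseline; parallel SRB staining (0.1% SRB after 10% TCA fixation, 560 nm) flags overt cytotoxicity.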

Read-out in test [20]: Monocyte Chemoattractant Protein-1 (MCP1), CCL2 (gene 6347)
Briefly: BSK_LPS_MCP1: BioMAP Diversity Plus: LPS Assay for Monocyte Chemoattractant Protein-1 (MCP1) Biomarker Activity (AID 2283081). To be noted: primary human HUVEC with PBMC; actives raise or lower the signal. In short, it runs like this:
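ELISA read-out of MCP-1 after 24 h chemical dosing of a human umbilical vein endothelial cell/peripheral blood mononuclear cell co-culture stimulated with LPS. Gain or loss of signal fitted relative to DMSO controls.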

Several values for one entry are separate records, joined by “and”; a condition that tells them apart may be missing. Identical values can stand only once. The source holds several records for some structures; these can differ, active in one and inactive in another. Activity calls are given as the source filed them. How the source made its calls: active means hit-call score of the fitted dose curve at least 0.9, where 1 is the maximum; inactive means score below 0.9.

In PubChem BioAssay (EPA / NIEHS) one finds outcome and AC50 data, which are given here for 6 compounds.

E-selectin (Homo sapiens), sequence (P16581 whole entry, looked up): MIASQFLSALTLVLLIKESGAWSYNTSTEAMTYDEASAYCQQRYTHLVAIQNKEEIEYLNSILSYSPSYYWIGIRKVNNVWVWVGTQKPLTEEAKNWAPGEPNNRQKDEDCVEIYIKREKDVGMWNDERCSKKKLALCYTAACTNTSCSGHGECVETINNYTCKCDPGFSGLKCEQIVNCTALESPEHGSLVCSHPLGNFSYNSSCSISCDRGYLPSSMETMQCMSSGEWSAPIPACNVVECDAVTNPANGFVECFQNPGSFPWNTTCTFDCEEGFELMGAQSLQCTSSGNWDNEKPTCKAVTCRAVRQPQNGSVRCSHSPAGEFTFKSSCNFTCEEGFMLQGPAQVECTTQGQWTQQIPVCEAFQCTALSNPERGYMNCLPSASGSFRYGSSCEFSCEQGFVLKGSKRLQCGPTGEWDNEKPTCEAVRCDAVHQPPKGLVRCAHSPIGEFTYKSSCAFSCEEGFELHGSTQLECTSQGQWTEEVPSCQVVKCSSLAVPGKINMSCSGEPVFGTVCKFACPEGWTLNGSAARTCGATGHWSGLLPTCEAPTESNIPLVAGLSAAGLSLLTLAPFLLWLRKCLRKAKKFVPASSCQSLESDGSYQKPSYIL
Tumor necrosis factor (Homo sapiens), sequence (P01375 whole entry, looked up): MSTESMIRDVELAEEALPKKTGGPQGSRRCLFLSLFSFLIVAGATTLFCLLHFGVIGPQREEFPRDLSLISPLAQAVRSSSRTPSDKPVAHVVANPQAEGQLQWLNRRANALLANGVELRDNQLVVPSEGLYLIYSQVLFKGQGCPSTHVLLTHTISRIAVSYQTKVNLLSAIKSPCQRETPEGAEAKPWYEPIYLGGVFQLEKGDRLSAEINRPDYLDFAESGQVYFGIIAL

On to `Nc1ccc(Cl)cc1`, for which the result in test [1], in test [2], in test [3], in test [4], in [5] and in [6] was inactive. Further, the outcome in test [7], in test [8], in [9], in test [10], in test [11] and in [12] was inactive. In addition, the result in [13], in [14], in test [15] and in test [16] was inactive.

With `O=[N+]([O-])c1ccc(Cl)c(Cl)c1`, the result in [1], in test [2], in test [3], in [4], in test [5] and in [6] was inactive. Also, the result in [7], in test [8], in test [9], in test [10], in test [17] and in test [12] was inactive. The result in [14], in test [15], in [16] and in test [18] was inactive.

In the case of `OCC(F)(F)OC(F)(F)C(F)(F)OC(F)(F)C(F)(F)OC(F)(F)F`, the AC50 in test [1] was 51.7 µM (active) and 45 µM (active); in [3], 49.3 µM (active) and 22.2 µM (active); in test [4], 54.1 µM (active) and 51.6 µM (active); in test [5] it was 45.7 µM (active) and 45.1 µM (active); in [6] it was 41 µM (active); in test [8] it was 47.4 µM (active) and 51.8 µM (active). Further, the concentration at half-maximal activity (AC50) in test [10] was 55.1 µM (active); in test [19] it was 30 µM (active) and 46.8 µM (active); in test [12] it was 50.8 µM (active) and 53.5 µM (active); in [13], 42.8 µM (active); in test [14], 48.8 µM (active); in test [15] it was 41.6 µM (active). Moreover, the AC50 in test [16] is 24.4 µM (active) and 45.7 µM (active). The result in test [6], in test [7], in [9], in test [10], in [13] and in [14] was inactive. The result in test [15] was inactive.

In the case of `Cc1ccc([N+](=O)[O-])cc1C`, the result in [1], in [2], in test [3], in test [4], in [5] and in test [6] was inactive. Besides, the result in test [7], in test [8], in test [9], in test [10], in [11] and in [12] was inactive. In addition, the outcome in test [14], in test [15], in [16] and in test [18] was inactive.

As for `O=C(O)C(F)(F)OC(F)(F)C(F)(F)OC(F)(F)F`, the outcome in test [1], in test [3], in test [4], in test [5], in test [6] and in [7] was inactive. The outcome in [8], in test [9], in [10], in test [20], in [11] and in test [12] was inactive. Besides, the result in [14], in test [15] and in test [16] was inactive.

For the compound `O=P(Oc1ccccc1)(Oc1ccccc1)Oc1ccccc1`, the result in test [1], in [2], in test [3], in test [4], in test [5] and in test [7] was inactive. The result in [10] was inactive. Also, the AC50 in [6] was 23.6 µM (active); in [8], 30.6 µM (active); in test [9], 30.6 µM (active); in test [17], 32.1 µM (active); in test [12], 3.97 µM (active); in test [14], 31.7 µM (active). In addition, the AC50 was 25.9 µM (active) in test [15] and 31.6 µM (active) in [16].
